Inconclusive results are not listed. Values without a mark were called inactive. The source made the active and inactive calls. Calls follow the shape of the dose curve; as a rule, active = well fitted cell-killing curve with a large enough effect; inconclusive = small, poorly fitted or top-dose-only effect, or effect the other way; inactive = no such curve, though single readings can be large or run the other way.

We go through 17 compounds from PubChem BioAssay (NCATS).
% is scaled to controls: 0 for no effect and ±100 for the full control effect; potency is read from the fitted curve at half-maximal effect.

This assay is described as follows: qHTS assay to identify small molecule inhibitors of chordoma cells - UCH-1 (AID 1259355). Also: nearly all actives have a fitted effect of over 55% in size. Particulars: UCH-1 chordoma viability, CellTiter-Glo, 48 h, combination; series mostly up to 46.1 µM; activity, negative = inhibition: at the top concentration. The method, boiled down:
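800 cells/well, overnight attach; compounds pinned at 15 concs, then auranofin/camptothecin/doxorubicin/rubitecan/topotecan combo added; 48hr 37 C, 5% CO2; CellTiter-Glo, 30min RT, luminescence.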
In general terms: qHTS replaces the single test concentration by a dilution series.
For the compound `CCC(=O)O[C@]1(c2ccccc2)CCN(C)C[C@H]1C`, the “activity, negative = inhibition” value is -20.2%.

Regarding `C[C@]12C[C@H]3S[C@H]3C[C@@H]1CC[C@@H]1[C@@H]2CC[C@]2(C)[C@@H](O)CC[C@@H]12`, the “activity, negative = inhibition” value is -19% [at 20.6 µM].

As for `O=[N+]([O-])c1ccc(F)c([N+](=O)[O-])c1`, the “activity, negative = inhibition” value is -27.4%.

In the case of `N#CC(C#N)=Cc1cc(O)c(O)c(O)c1`, the “activity, negative = inhibition” value was 1.05%.

Turning to `COc1ccc2c3c1O[C@H]1[C@@H](O)C=C[C@H]4[C@@H](C2)NCC[C@@]341`, the “activity, negative = inhibition” value is -9.22%.

Take `COc1ccc2c(c1OC)C(=O)OC2C1c2cc3c(cc2CCN1C)OCO3` (configuration not stated): the “activity, negative = inhibition” value was -17.7%.

With `CCC1(CC)C(=O)NC(=O)N(C)C1=O`, the “activity, negative = inhibition” value was -0.626%.

For `O=C(OCCN1CCCCC1)C(O)(c1ccccc1)c1ccccc1`, the “activity, negative = inhibition” value is -12.2%.

In the case of `C[C@@H](Cc1ccccc1)NCCC(c1ccccc1)c1ccccc1`, the “activity, negative = inhibition” value was -13.2% [at 20.6 µM].

With `CCCCCl`, the “activity, negative = inhibition” value was 23.2% [at 46.1 µM, with auranofin plus four topoisomerase inhibitors].

In the case of `O=C1C[C@@H]2OCC=C3CN4CC[C@]56c7ccccc7N1[C@H]5[C@H]2[C@H]3C[C@H]46` (tested in a mixture with another compound), the Potency result was “inactive”.

Take `N#CC1(N2CCCCC2)CCCCC1`: the “activity, negative = inhibition” value was -28.5%.

Turning to `C=CCN=C=S`, the “activity, negative = inhibition” value is -13.9% [at 46.1 µM, with auranofin plus four topoisomerase inhibitors].

As for `CCOP(=O)(OCC)O/C(=C/Cl)c1ccc(Cl)cc1Cl`, the “activity, negative = inhibition” value is -1.6% [at 46.1 µM, with auranofin plus four topoisomerase inhibitors].

Turning to `Clc1ccc(Cl)cc1`, the “activity, negative = inhibition” value is -29.2% [at 46.1 µM, with auranofin plus four topoisomerase inhibitors].

Consider `CCN(CC)C(=O)/C(Cl)=C(\C)OP(=O)(OC)OC`, for which the “activity, negative = inhibition” value was 1.19% [at 46.1 µM, with auranofin plus four topoisomerase inhibitors].

Turning to `C[C@H]1CC[C@]2(NC1)O[C@H]1C[C@H]3[C@@H]4CC[C@H]5C[C@@H](O[C@@H]6O[C@H](CO)[C@H](O[C@@H]7O[C@H](CO)[C@@H](O)[C@H](O[C@@H]8OC[C@@H](O)[C@H](O)[C@H]8O)[C@H]7O[C@@H]7O[C@H](CO)[C@@H](O)[C@H](O)[C@H]7O)[C@H](O)[C@H]6O)CC[C@]5(C)[C@H]4CC[C@]3(C)[C@H]1[C@@H]2C`, the Potency was 12.6 µM (active).
